Laboratory results from PubChem BioAssay (Tox21).
Results filed as inconclusive are left out. Activity calls are given as the source filed them. The call rests on the fitted dose curve; in most records, active means well fitted curve in the direction sought with a large enough effect in the repeat runs; inconclusive means weak or mixed curves; inactive means no such curve, though single readings can be large; an effect the other way counts as inactive or inconclusive.

Assay: A CellTox Green Cytotoxicity Assay to monitor cytotoxicity in HepG2 cells - 8 hour (AID 1224890); further: nearly all actives have a fitted effect of over 45% in size
Conditions: CellTox Green fluorescence; series mostly up to 76.8 µM; cytotoxicity increase: at the top concentration
Method in brief: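 Nonlytic assay: viable cells exclude the dye, so fluorescence scales with cell death. HepG2 at 600 cells/well, compounds added after 5 h, signal read across 40 h.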
On the % scale 0 is the no-effect control and ±100 the full control effect.

SMILES	cytotoxicity increase
COc1cc2c(cc1OC)-c1cc3ccc(OC)c(OC)c3c[n+]1CC2	-7.59% (inactive)
CCOCC(C)O (centres undefined)	-2.42% (inactive)
CCCCCCCCCCOc1cc2c(=O)c(C(=O)OCC)c[nH]c2cc1OCC	-1.8% [at 6.97 µM] (inactive)
C[N+]1(C)[C@@H]2CC(OC(=O)[C@H](CO)c3ccccc3)C[C@H]1[C@@H]1O[C@@H]12 (some centres undefined)	-16% [at 35.3 µM] (inactive)
COC(=O)Nc1ccc(Cl)c(Cl)c1	-16.1% (inactive)
CC(C)c1ccc2ncccc2c1	0.745% (inactive)
CC(=O)Nc1ccc(OCC(O)CNC(C)C)cc1 (centres undefined)	-0.439% [at 35.3 µM] (inactive)
CCCCCC(=O)OCCc1ccccc1	-3.05% (inactive)
Cc1nc2ccc(CN(C)c3ccc(C(=O)N[C@@H](CCC(=O)O)C(=O)O)s3)cc2c(=O)[nH]1	8.12% [at 35.3 µM] (inactive)
O=S(=O)(O)c1cc(O)c(O)c(S(=O)(=O)O)c1	-0.33% (inactive)
CCCCc1nc(Cl)c(CO)n1Cc1ccc(-c2ccccc2-c2nn[nH]n2)cc1	-8.41% [at 35.3 µM] (inactive)
CCOC(=O)CCC(=O)OCC	-4.97% (inactive)
CC(C)(C#N)Nc1nc(Cl)nc(NC2CC2)n1	2.22% (inactive)
CCCOC(=O)CC	-4.28% (inactive)

Assay: qHTS assay to identify small molecule antagonists of the estrogen receptor alpha (ER-alpha) signaling pathway using the BG1 cell line in the presence of 0.1 nM 17-beta-estradiol - cell viability counter screen (AID 1259241); further: nearly all actives have a fitted effect of over 40% in size
Conditions: VM7Luc4E2 (BG1) viability, CellTiter-Fluor protease, 22 h, 0.1 nM estradiol agonist added; series mostly up to 92.4 µM; activity change, negative = cytotoxicity: at the top concentration
Method in brief: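 Cytotoxicity counter-screen: live-cell protease activity measured by fluorescence (30 min reagent step) in the same wells. Cells were VM7Luc4E2 with endogenous ER-alpha and ERE-driven luciferase, treated 22 hr at 37C alongside 0.1 nM 17beta-estradiol final.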

SMILES	activity change, negative = cytotoxicity
CC(=O)NC(=O)c1ccccc1O	-0.267% [at 42.5 µM] (inactive)
O=C1NC(=O)C2CC=CCC12 (centres undefined)	2.27% (inactive)
CCCc1nn(C)c2c(=O)[nH]c(-c3cc(S(=O)(=O)N4CCN(C)CC4)ccc3OCC)nc12	-15.9% [at 42.5 µM] (inactive)
CN(C)C(=O)Oc1ccc[n+](C)c1	3.57% [at 42.5 µM] (inactive)
C=CC(C)(CCC=C(C)C)OC(=O)CC (centres undefined)	-20.1% (inactive)
C[N+]12CCC(CC1)C(OC(=O)C(O)(c1ccccc1)c1ccccc1)C2 (centres undefined)	3.35% [at 42.5 µM] (inactive)
CC1=CCC(O)(C(C)C)CC1 (centres undefined)	0.773% (inactive)
c1coc(CNc2ncnc3nc[nH]c23)c1	-7.17% (inactive)
Cc1onc(-c2c(Cl)cccc2Cl)c1C(=O)Cl	3.86% [at 42.5 µM] (inactive)
CCCC(=O)O[C@]1(C(=O)CC)CC[C@H]2[C@@H]3CCC4=CC(=O)CC[C@]4(C)[C@H]3[C@@H](O)C[C@@]21C	-7.95% [at 42.5 µM] (inactive)
NCCCC[C@H](N[C@@H](CCc1ccccc1)C(=O)O)C(=O)N1CCC[C@H]1C(=O)O	0.23% [at 42.5 µM] (inactive)
CC(=O)O[C@@]12CO[C@@H]1C[C@H](O)[C@@]1(C)C(=O)[C@H](O)C3=C(C)[C@@H](OC(=O)[C@H](O)[C@@H](NC(=O)OC(C)(C)C)c4ccccc4)C[C@@](O)([C@@H](OC(=O)c4ccccc4)[C@H]21)C3(C)C	-10.5% [at 42.5 µM] (inactive)
COC(=O)C1=C(C)NC(C)=C(C(=O)OC(C)C)C1c1cccc2nonc12 (centres undefined)	-3.27% [at 42.5 µM] (inactive)
CC(C)CC(C)(N)C#N (centres undefined)	0.91% (inactive)
Nc1ccn([C@@H]2O[C@H](CO)[C@@H](O)C2(F)F)c(=O)n1	2.47% [at 42.5 µM] (inactive)
NC(=O)N1c2ccccc2CC(=O)c2ccccc21	0.403% [at 42.5 µM] (inactive)
CCCCOCCOC(=O)COc1cc(Cl)c(Cl)cc1Cl	2.78% (inactive)

SMILES	activity change, negative = cytotoxicity
COc1cc2c(cc1OC)-c1cc3ccc(OC)c(OC)c3c[n+]1CC2	-18.8% (inactive)
CCOCC(C)O (centres undefined)	-1.9% (inactive)
CC(C)COC(=O)c1ccc(N)cc1	1.43% [at 42.5 µM] (inactive)
CCCCCCCCCCOc1cc2c(=O)c(C(=O)OCC)c[nH]c2cc1OCC	4.33% [at 8.39 µM] (inactive)
C[N+]1(C)[C@@H]2CC(OC(=O)[C@H](CO)c3ccccc3)C[C@H]1[C@@H]1O[C@@H]12 (some centres undefined)	0.51% [at 42.5 µM] (inactive)
COC(=O)Nc1ccc(Cl)c(Cl)c1	0.452% (inactive)
CC(=O)Nc1ccc(OCC(O)CNC(C)C)cc1 (centres undefined)	1.54% [at 42.5 µM] (inactive)
CCCCCC(=O)OCCc1ccccc1	6.15% (inactive)
C=CCCCCCCCCC(=O)OCC	5.3% (inactive)
Cc1nc2ccc(CN(C)c3ccc(C(=O)N[C@@H](CCC(=O)O)C(=O)O)s3)cc2c(=O)[nH]1	2.42% [at 42.5 µM] (inactive)
O=S(=O)(O)c1cc(O)c(O)c(S(=O)(=O)O)c1	0.182% (inactive)
CCCCc1nc(Cl)c(CO)n1Cc1ccc(-c2ccccc2-c2nn[nH]n2)cc1	3.66% [at 42.5 µM] (inactive)
CCOC(=O)CCC(=O)OCC	-4.74% (inactive)
CC(C)(C#N)Nc1nc(Cl)nc(NC2CC2)n1	-5.25% (inactive)
O=[N+]([O-])c1ccc(/C=N\O)o1	-20% [at 42.5 µM] (inactive)
CCCOC(=O)CC	5.09% (inactive)

Assay: qHTS assay to identify small molecule antagonists of the androgen receptor (AR) signaling pathway using the MDA cell line in the presence of 0.5 nM R1881 - cell viability counter screen (AID 1259242); further: nearly all actives have a fitted effect of over 45% in size
Conditions: MDA-kb2 viability, CellTiter-Fluor protease fluorescence, 16 h; series mostly up to 92.4 µM; viability change, negative = cytotoxic: at the top concentration
Method in brief: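 R1881 at 0.5 nM final stimulated MDA-kb2 cells during 16 hr compound treatment at 37C. Cytotoxicity read: CellTiter-Fluor fluorescence after 30 min.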

SMILES	viability change, negative = cytotoxic
CC(=O)NC(=O)c1ccccc1O	0.655% [at 42.5 µM] (inactive)
O=C1NC(=O)C2CC=CCC12 (centres undefined)	0.574% (inactive)
CC1=NN(c2cccc(S(=O)(=O)O)c2)C(=O)C1	-3.17% (inactive)
CCCc1nn(C)c2c(=O)[nH]c(-c3cc(S(=O)(=O)N4CCN(C)CC4)ccc3OCC)nc12	1.48% [at 42.5 µM] (inactive)
CN(C)C(=O)Oc1ccc[n+](C)c1	6.05% [at 42.5 µM] (inactive)
C=CC(C)(CCC=C(C)C)OC(=O)CC (centres undefined)	-0.175% (inactive)
C[N+]12CCC(CC1)C(OC(=O)C(O)(c1ccccc1)c1ccccc1)C2 (centres undefined)	2.31% [at 42.5 µM] (inactive)
CC1=CCC(O)(C(C)C)CC1 (centres undefined)	0.73% (inactive)
c1coc(CNc2ncnc3nc[nH]c23)c1	2.94% (inactive)
Cc1onc(-c2c(Cl)cccc2Cl)c1C(=O)Cl	-0.0214% [at 42.5 µM] (inactive)
CCCC(=O)O[C@]1(C(=O)CC)CC[C@H]2[C@@H]3CCC4=CC(=O)CC[C@]4(C)[C@H]3[C@@H](O)C[C@@]21C	-2.15% [at 42.5 µM] (inactive)
NCCCC[C@H](N[C@@H](CCc1ccccc1)C(=O)O)C(=O)N1CCC[C@H]1C(=O)O	1.92% [at 42.5 µM] (inactive)
CC(=O)O[C@@]12CO[C@@H]1C[C@H](O)[C@@]1(C)C(=O)[C@H](O)C3=C(C)[C@@H](OC(=O)[C@H](O)[C@@H](NC(=O)OC(C)(C)C)c4ccccc4)C[C@@](O)([C@@H](OC(=O)c4ccccc4)[C@H]21)C3(C)C	-4.08% [at 42.5 µM] (inactive)
COC(=O)C1=C(C)NC(C)=C(C(=O)OC(C)C)C1c1cccc2nonc12 (centres undefined)	-2.42% [at 42.5 µM] (inactive)
CC(C)CC(C)(N)C#N (centres undefined)	1.46% (inactive)
CCCCCCCCN1CCCC1=O	4.83% (inactive)
Nc1ccn([C@@H]2O[C@H](CO)[C@@H](O)C2(F)F)c(=O)n1	-3.56% [at 42.5 µM] (inactive)
NC(=O)N1c2ccccc2CC(=O)c2ccccc21	-1.71% [at 42.5 µM] (inactive)
CCCCOCCOC(=O)COc1cc(Cl)c(Cl)cc1Cl	0.108% (inactive)

SMILES	viability change, negative = cytotoxic
CCOCC(C)O (centres undefined)	-3.43% (inactive)
CC(C)COC(=O)c1ccc(N)cc1	4.21% [at 42.5 µM] (inactive)
CC(COc1ccccc1)NN (centres undefined)	-0.728% [at 42.5 µM] (inactive)
CCCCCCCCCCOc1cc2c(=O)c(C(=O)OCC)c[nH]c2cc1OCC	2.82% [at 8.39 µM] (inactive)
C[N+]1(C)[C@@H]2CC(OC(=O)[C@H](CO)c3ccccc3)C[C@H]1[C@@H]1O[C@@H]12 (some centres undefined)	4.16% [at 42.5 µM] (inactive)
COC(=O)Nc1ccc(Cl)c(Cl)c1	4.76% (inactive)
CC(C)c1ccc2ncccc2c1	0.0754% (inactive)
CC(=O)Nc1ccc(OCC(O)CNC(C)C)cc1 (centres undefined)	7.28% [at 42.5 µM] (inactive)
CCCCCC(=O)OCCc1ccccc1	5.3% (inactive)
C=CCCCCCCCCC(=O)OCC	2.86% (inactive)
CN1CC(=O)N/C1=N/C(=O)Nc1cccc(Cl)c1	0.178% [at 42.5 µM] (inactive)
Cc1nc2ccc(CN(C)c3ccc(C(=O)N[C@@H](CCC(=O)O)C(=O)O)s3)cc2c(=O)[nH]1	1.59% [at 42.5 µM] (inactive)
O=S(=O)(O)c1cc(O)c(O)c(S(=O)(=O)O)c1	5.85% (inactive)
CCCCc1nc(Cl)c(CO)n1Cc1ccc(-c2ccccc2-c2nn[nH]n2)cc1	0.792% [at 42.5 µM] (inactive)
CCOC(=O)CCC(=O)OCC	0.985% (inactive)
CC(C)(C#N)Nc1nc(Cl)nc(NC2CC2)n1	1.42% (inactive)
O=[N+]([O-])c1ccc(/C=N\O)o1	-1.44% [at 42.5 µM] (inactive)
CCCOC(=O)CC	7.23% (inactive)
